# High-throughput results deposited in PubChem by National Center for Advancing Translational Sciences (NCATS).
# In the library only some 17% were active in any assay of this set; here they are far more common.
# ClpP mod: qHTS Assay for Activators of ClpP; ATP-dependent Clp protease proteolytic subunit (Bacillus subtilis (strain 168)), P80244; purified B. subtilis ClpP, FRET peptide cleavage, 20 min; Potency, µM (highest dose often 57.5 µM), for the others: at the highest dose activity change, negative = active; 340,000 tested, 1.9% active; active = well fitted falling curve with a large enough effect; inconclusive = small, poorly fitted or top-dose-only effect; inactive = no such curve, though single readings can be large or run the other way; note: the source files actives as falling curves though it sought activators and does not explain the sign; nearly all actives have a fitted effect of over 65% in size
# Target sequence (P80244 whole entry, looked up): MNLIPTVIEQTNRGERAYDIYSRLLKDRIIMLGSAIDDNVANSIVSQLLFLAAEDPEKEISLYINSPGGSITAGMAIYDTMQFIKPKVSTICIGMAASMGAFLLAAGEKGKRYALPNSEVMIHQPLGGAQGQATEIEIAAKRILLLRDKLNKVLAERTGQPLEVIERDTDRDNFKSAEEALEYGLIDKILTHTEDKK
#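 Buffer: 100 mM Tris/HCl pH8, 100 mM KCl, 0.05% low protease BSA, 2.5% glycerol, 0.01% Tween-20. ClpP 10 microg/mL final; 20 min RT; delta FRET normalized to ADEP and DMSO controls.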
# DT40 TDP1 CPT: DT40-hTDP1 cell growth loss with CPT | AID 686979 | chicken DT40 Tdp1-/-;hTDP1 cells + 20 nM CPT, ATP luminescence, 48 h | Potency, µM (doses to about 46.2 µM), inactives show at the top dose activity change, negative = growth inhibition, hits mostly inhibitors | 420,000 tested, 12% active; note: % is set by controls: 0 for no effect and ±100 for the full control effect; nearly all actives have a fitted effect of over 55% in size
#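 Chicken DT40 Tdp1-/- cells complemented with human TDP1, 400 cells/well, exposed to compounds plus 20 nM camptothecin for at least 48 h at 37 C; viability read as ATP content by CellTiter-Glo luminescence.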
# TDP1 block: blocks human tyrosyl-DNA phosphodiesterase 1. Q9NUW8. recombinant TDP1, AlphaScreen DNA substrate cleavage. Potency, µM (top dose mostly 130 µM), for inactives: at the highest dose activity change, negative = inhibition, hits mostly inhibitors. 350,000 tested, 0.28% active. AID 485290; note: % is set by controls: 0 for no effect and ±100 for the full control effect; nearly all actives have a fitted effect of over 40% in size
#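 Steps: enzyme plus compound, 15 min RT; add biotin/phosphotyrosine-FITC oligonucleotide (15 nM final), react 5 min; add donor/acceptor beads (10 ug/ml final), 10 min; read AlphaScreen. Tdp1 at 1 nM final.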
# TDP1 cell noCPT: qHTS for Inhibitors of human tyrosyl-DNA phosphodiesterase 1 (TDP1): qHTS in cells in absence of CPT. DT40 Tdp1-/- hTDP1 cells, no CPT, ATP luminescence, 48 h. Potency, µM (doses to about 46.2 µM), without a hit: top-dose activity change, negative = growth inhibition, most hits filed as inhibitors. 420,000 tested, 15% active. AID 686978, 2013; note: % is set by controls: 0 for no effect and ±100 for the full control effect; nearly all actives have a fitted effect of over 55% in size
#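 No-CPT arm: Tdp1-/-;hTDP1 DT40 cells (400/well) plus compounds, incubated ≥48 hr at 37 °C. Readout CellTiter-Glo luminescence.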
# Numbers without * were called inactive; u = inconclusive; x = no result given; [ ] = dose if it differs, or a comment. Unless noted, calls come from the whole dose curve; as a rule, active = well fitted curve in the direction sought with a large enough effect; inconclusive = small, poorly fitted or top-dose-only effect, or another doubt; inactive = no such curve, though single readings can be large; an effect the other way counts as inactive or inconclusive. Potency is the fitted concentration of half-maximal effect.
SMILES,ClpP mod,DT40 TDP1 CPT,TDP1 block,TDP1 cell noCPT
Cc1ccccc1N1CCN(C(=O)C2CCC(=O)N(C3CCCC3)C2)CC1 (centres undefined),0%,-10%,3%,6%
CN(C)c1ncc2nc(CCc3ccccc3)c(=O)n(Cc3ccc(F)cc3)c2n1,x,2%,x,-27%
CC1CCCN(c2ncnc3c2nnn3C)C1 (centres undefined),2%,-13%,0%,-17%
CCN1CCN(C(=O)Cn2c(=O)sc3ccccc32)CC1,0%,6%,1%,1%
CCOc1ccc(/C=C/c2nc(C#N)c(N3CCC(C)CC3)o2)cc1,5%,10µM*,0%,13µM*
CCOC(=O)c1ccc(CNC(=O)Cn2nnc(-c3ccccc3)n2)o1,0%,-11%,-3%,9%
CCOC(=O)[C@]12CCCC=C1N(Cc1ccc(Cl)cc1Cl)C(=O)[C@H](CC(=O)N1CCCC1)C2,0%,u,x,u
O=C(NCc1ccccc1F)c1ccc(S(=O)(=O)N2CCCCCC2)cc1,2%,-6%,1%,u
O=[N+]([O-])c1cccc2c(Br)[nH]nc12,x,32µM*,10%[56.1 µM],u
O=c1cc(-c2ccccc2Cl)oc2cc(O)cc(O)c12,-1%,2%,-1%,-27%
O=C1NC[C@H](CCCCN2C[C@H](Cc3ccccc3)N(CCC3CCCCC3)C(=O)C2=O)N(Cc2ccccc2)C1=O,2%,u,x,u
NS(=O)(=O)c1ccc(CCNc2ccnc3cc(Cl)ccc23)cc1,x,u,2%,15µM*
Cc1cc2nc(CCN(C(=S)NCC3CCCO3)C3CCCC3)[nH]c2cc1C (centres undefined),-7%,u,1%,u
CCN(C(=O)Cc1c(C(=O)O)n(CC)c2ccccc12)c1cccc(C(F)(F)F)c1,-7%,-1%,x,-7%
CCOc1ccc(-c2nnc(SCC(=O)NCCC(C)C)nc2-c2ccc(OCC)c(OC)c2)cc1OC,16µM*,15µM*,-1%,u
O=C(CSC1=NNC(c2ccccn2)S1)Nc1ccccc1 (centres undefined),2%,2.1µM*,x,1.8µM*
COc1cc(/C=C(\C#N)C(=O)Nc2cc(C(F)(F)F)ccc2Cl)ccc1OCC(=O)Nc1cccc(C(F)(F)F)c1,-20%,23µM*,0%,u
CCOc1ccc(NC(=O)CC2C(=O)N(c3ccccc3)C(=O)N2Cc2ccco2)cc1 (centres undefined),25µM*,-4%,2%,-16%
Cc1cc(C)n2c(Nc3cccc(C(F)(F)F)c3)c(-c3ccsc3)nc2n1,-7%,16µM*,-8%,16µM*
O=C(NCCc1ccc(O)c(O)c1)C1COc2ccccc2O1 (centres undefined),-1%,13µM*,9%[0.0935 µM],u
Nc1ccc(-c2cnc[nH]2)cc1[N+](=O)[O-],-1%,13%,2%,-19%
O=C(CSc1nccc(=O)[nH]1)NC1CCCCCCC1,1%,-4%,0%,12%
O=C(C1CCC(Cn2c(=O)c3sccc3n(Cc3cccc(F)c3)c2=O)CC1)N1CCOCC1 (centres undefined),-1%,u,8%,16µM*
CCOC(=O)CCNC(C(=O)OCC)c1ccccc1 (centres undefined),-1%,-1%,9%,-21%
O=C(Nc1ccc(Cl)cc1Cl)C1=Cc2ccccc2OC1,3%,-20%,0%,-17%
SMILES,ClpP mod,DT40 TDP1 CPT,TDP1 block,TDP1 cell noCPT
COc1ccc(C(=O)Nc2nc3nc(C)c(Cl)c(=O)n3[nH]2)cc1,0%,3%,0%,-9%
CCOC(=O)C1(Cc2ccc(Cl)cc2)CCN(C(=O)CCc2cnccn2)CC1,x,-13%,0%,-29%
O=C1C(N2CCOCC2)=C(n2nnc3ccccc32)C(=O)c2ccccc21,0%,2.3µM*,8%,3.3µM*
CCOC(=O)C1(Cc2cccc(OC)c2)CCCN(CCO)C1 (centres undefined),0%,-1%,x,-1%
O=C(Nc1ccc(S(=O)(=O)N2CCOCC2)cc1)c1ccc(F)cc1,x,6%,x,-27%
COc1ccc(OC)c(CN2CCN(C(=O)c3cccc(S(=O)(=O)N(C)c4ccccc4)c3)CC2)c1,-1%,18µM*,x,13µM*
COc1ccc(O[C@H]2C=C[C@@H](c3ccccc3)O[C@H]2COC(=O)CC/C(C)=N\O[C@@H](C)c2cn([C@H](CO)Cc3ccccc3)nn2)cc1,x,x,8%[21 µM],x
CCc1ccccc1N1CC(c2nnc(NC(=O)c3ccco3)s2)CC1=O (centres undefined),-14%,-13%,5%,-30%
CN(CCN(C)C(=O)c1[nH]cnc1C(=O)Nc1ccccc1)C(=O)c1[nH]cnc1C(=O)Nc1ccccc1,0%,-3%,1%,u
CCOc1ccccc1N1CC(C(=O)NCCOc2ccccc2OC)CC1=O (centres undefined),-2%,1%,3%,1%
COc1ccccc1C(=O)N[C@@H]1c2ccccc2C2(CCN(Cc3nccs3)CC2)[C@H]1OC,x,-11%[9.04 µM],x,-83%
CCOc1ccc(NC(=O)CN2C(=O)CSC2=O)cc1,x,-9%,0%,u
C[C@@H]1CN([C@H](C)CO)C(=O)CCCn2cc(nn2)CO[C@H]1CN(C)S(=O)(=O)c1ccc2ccccc2c1,1%,-17%,x,-26%
CSc1ncnc2c1ncn2CCCN1CCN(C(=O)C2CC2)CC1,1%,6%,x,u
C[C@H](CO)N1C[C@H](C)[C@@H](CN(C)Cc2cccc(O)c2)OCc2cnnn2CCCC1=O,1%,12%,x,6%
CCCCn1c(=O)[nH]c(=O)c2c1nc(Cn1ncc(Cl)c(Cl)c1=O)n2CCC,x,4.6µM*,3%,2.6µM*
Cc1ccc(NC(=O)CN2C(=O)CSc3ccc(S(=O)(=O)N4CCCC4)cc32)cc1F,1%,u,3%,23µM*
CCOC(=O)C(C(=O)OCC)C(Nc1ccc(Br)cc1)c1ccccc1 (centres undefined),2%,29µM*,4%,u
COc1cccc(OCCOc2ccccc2OC(C)C)c1,0%,-9%,-11%,u
CC(C)OC(=O)CSc1nc(N)c(C#N)cc1C#N,x,1%,-8%,u
CN1C(=O)C2(N=c3ccccc3=N2)c2ccccc21,13µM*,u,0%,15µM*
CSc1nc(Cl)c(C#N)c(-c2ccc(C)cc2)n1,-1%,9.2µM*,6%,u
CCOc1ccc(NC(=O)C(CC)n2c(=O)c(-c3ccccc3NC(C)=O)nc3ccccc32)cc1 (centres undefined),-3%,18µM*,3%,u
COc1ccc(-c2csc(NC(=O)C3COc4ccccc4O3)n2)cc1OC (centres undefined),-2%,16µM*,x,13µM*
CCC(=O)Oc1ccc(NC(=O)c2ccc(S(=O)(=O)N3CCCC3)cc2)cc1,0%,u,x,21µM*
CCN(CC)c1ccc(NC(=O)/C=C/c2cc(Br)ccc2OC)cc1,-2%,u,11%,u
